# FAK inh = FAK (human) kinase inhibition. biochemical FAK kinase activity assay. inhibition, %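 (tested at 7 µM)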. hit rate 0.84% among 97,000. AID 727; in the data active = inhibition above about 19%;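 note: 0% = DMSO and 100% = reference compound high control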
# sdo1 growth = sdo1-depleted yeast growth rescue | z-score at 10 µM | AID 817 | hit rate 0.21% among 140,000 | S. cerevisiae sdo1-depleted JHY4D growth rescue, OD600 30 h; stronger effect = higher value; pdr5 snq2 efflux-pump mutant strain;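 active = z-score above 3 at both the 24 hr and the 30 hr optical density reads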;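 note: z-score against mean and SD of all compound wells on the same plate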
# S1P2 blocker = antagonists of human S1P2 receptor. O95136. cell-based S1P2 antagonist assay, inhibition at 5 uM. inhibition, % at 5 µM. hit rate 0.21% among 97,000. AID 736; in the data active = inhibition above about 45%;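 note: CRE beta-lactamase reporter cells expressing human S1P2 stimulated with S1P; 0% = agonist at EC80 alone and 100% = agonist plus reference antagonist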
# Target sequence (O95136 whole entry, looked up): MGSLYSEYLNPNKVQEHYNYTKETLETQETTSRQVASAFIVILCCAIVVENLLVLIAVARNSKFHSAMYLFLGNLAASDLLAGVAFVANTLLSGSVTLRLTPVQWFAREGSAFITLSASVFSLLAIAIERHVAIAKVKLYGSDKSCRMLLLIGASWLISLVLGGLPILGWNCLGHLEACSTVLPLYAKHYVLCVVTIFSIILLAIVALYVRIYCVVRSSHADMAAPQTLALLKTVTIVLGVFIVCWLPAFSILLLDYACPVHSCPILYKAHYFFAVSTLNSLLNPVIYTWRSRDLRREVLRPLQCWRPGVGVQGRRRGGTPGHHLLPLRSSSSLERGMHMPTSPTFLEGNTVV
# GALR2 agonist = activates the human galanin receptor 2; O43603; GALR2-expressing cells, agonist activation read-out; activation, % (test concentration not listed); hit rate 0.48% among 140,000; in the data active = activation above about 5%, passing the limit was not always enough;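 note: 0% = vehicle buffer wells and 100% = reference agonist at full effect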
# GALR2 blocker = GALR2 (human) receptor antagonism; GALR2-expressing cells, antagonist mode; inhibition, % at 4 µM; hit rate 0.39% among 140,000; AID 828; in the data active = inhibition above about 27%;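 note: cells stimulated with galanin 1-16 at roughly its EC80; 0% = agonist challenge control and 100% = basal control without agonist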
# S1P2 ag = agonists of human S1P2 receptor; AID 729; hit rate 0.46% among 97,000; S1P2-expressing cell line, agonist reporter read-out; O95136; activation, % at 4.5 µM; in the data active = activation above about 16%;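 note: 0% = vehicle low control and 100% = maximal reference agonist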
# Active calls of the source: *; / = no result shown. An excerpt weighted towards active compounds, which were near 1.9% of everything screened.
SMILES,FAK inh,sdo1 growth,S1P2 blocker,GALR2 agonist,GALR2 blocker,S1P2 ag
COc1ccc(OC)c(NC(=O)C2CCCN(S(=O)(=O)c3cccc4nsnc34)C2)c1 (stereo not given),2,-0.17,9,-2,9,-5
O=C(CN1CCN(S(=O)(=O)c2ccc(Br)cc2)CC1)N/N=C/c1cccnc1,/,0.66,/,-1,-2,/
c1ccc2c(CCNc3ncnc4nc[nH]c34)cccc2c1,21*,0.01,1,-4,9,-3
CCOC(=O)c1nn(-c2ccccc2)c(C#N)c1NC(=O)c1nn(CC)cc1Br,1,-1,-22,-2,1,24*
Cc1ccc2nc3c(cc(C#N)c(=O)n3-c3nccs3)c(=O)n2c1,/,0.5,/,27*,-22,/
CO/N=C/c1ccc(Sc2ccccc2N)c([N+](=O)[O-])c1,-1,-1.2,-27,0,6,17*
CCN(CC)c1ccc(-c2nn3c(-c4n[nH]c5c4CCC5)nnc3s2)cc1,8,0.59,3,6.3*,4,-1
Cc1nc2ccccc2n1CCc1nc2c3ccccc3nc(SCC#N)n2n1,18,0.39,-1,3,0,39*
CC(C)COC(=O)c1cccc2c1-c1ccccc1/C2=N\O,55*,-2.1,-11,-3,8,-2
COC(=O)C1=CN(C(C)C)C=C(C(=O)OC)C1c1cc(Br)c(OC)c(OC)c1,-3,-1.9,-24,22*,3,18*
CCCOc1ccccc1C1C(C(=O)OC)=CN(C(C)C)C=C1C(=O)OC,1,-1.3,-16,29*,-12,32*
O=S(=O)(/N=C(/Nc1ccc(F)cc1F)c1ccccc1)c1ccc(Br)cc1,/,-0.51,/,-1,-4,/
CC1N=C2c3ccccc3N=C(SCc3cc(=O)n4cc(Cl)ccc4n3)N2C1=O (stereo not given),1,1,-51,1,2,25*
N#C/C(=C\c1c(N2CCC(C(N)=O)CC2)nc2ccccn2c1=O)C(=O)NCc1ccco1,/,0.86,/,0,2,/
CC1(C)Cc2c(C#N)c(N3CCN(C(=O)c4ccco4)CC3)nc(-c3ccco3)c2CS1,8,-0.95,8,2,3,3
CCOC(=O)c1cc2c(=O)n3ccccc3nc2n(CCCOC)c1=NC(=O)C(C)(C)C,12,1.2,-43,12*,-21,33*
Cc1nnc(Sc2nc3c(c(=O)[nH]c(=O)n3C)n2CCCc2ccccc2)s1,-6,0.11,-31,-3,-5,27*
O=C(NC(Cc1ccccc1)C(=O)O)/C(=C/c1ccc(F)cc1)NC(=O)c1ccccc1 (stereo not given),/,0.45,/,2,-9,/
Cc1cc(C)c2sc(NNC(=O)c3ccc(S(=O)(=O)N4CCc5ccccc5C4)cc3)nc2c1,/,0.1,/,7.7*,-1,/
CCOc1ccc(NC(=O)CCN2CCN(S(=O)(=O)c3ccc(Cl)cc3)CC2)cc1,0,1.5,-1,269*,-10,-6
COc1ccc(NC(=O)C(CC(C)C)NC(=O)c2ccccc2C)cn1 (stereo not given),-1,0.46,1,-2,-10,-3
CCOC(=O)Cc1[nH]nc2c1C(c1cccc(OC)c1OC)C(C#N)=C(N)O2 (stereo not given),/,0.18,/,0,14,/
COc1ccc(C(c2c[nH]c3ccccc23)c2c[nH]c3ccccc23)cc1O,0,-2,5,-1,-6,89*
CCOC(=O)Cc1csc(/N=C/c2c(O)n(-c3ccccc3C(F)(F)F)c(=O)c3ccccc23)n1,/,-0.04,/,0,11,/
COc1ccc(C(NC(=O)/C=C/c2ccco2)c2ccc(OC)cc2)cc1,/,0.53,/,-1,15,/
SMILES,FAK inh,sdo1 growth,S1P2 blocker,GALR2 agonist,GALR2 blocker,S1P2 ag
O=C(CN(c1ccc(F)cc1)S(=O)(=O)c1ccc2c(c1)OCCO2)Nc1ccccc1,3,-0.33,-1,-2,-9,-1
COC(=O)c1ccc(CNC(=O)c2ccc(COc3ccccc3)cc2)cc1,/,-1.6,/,2,8,/
C=CCC(Nc1ccccc1)C12C=CC(O1)C(C(=O)OC)=C2C(=O)OC (stereo not given),-2,-1.6,65*,0,8,-3
CCc1nc(C)c(C#N)c2cc(OC)c(OC)cc12,3,0.75,-50,-4,-4,26*
CC1C/C(=C/c2cccn2C)C(=O)/C(=C/c2cccn2C)C1 (stereo not given),-1,-1.4,59*,1,24,-11
Cc1ccc2[nH]c3c(NCCN4CCOCC4)ncnc3c2c1,/,1.9,/,-2,7,/
COCCn1c(N)c(C(=O)NCC2CCCO2)c2nc3ccccc3nc21 (stereo not given),4,0.6,-19,5,3,6
COc1cccc(/C=C/C(=O)Nc2ccc(OC)nc2)c1,/,-0.57,/,0,4,/
COC(=O)C1=CN(C(C)C)C=C(C(=O)OC)C1c1cccc(OC)c1,1,0.53,-17,21*,3,12
COc1cccc(-n2c(SCC(=O)Nc3sc4c(c3C(N)=O)CCC4)nc3ccccc3c2=O)c1,2,0.41,-32,-2,3,19*
Cc1ccc(C(=O)N2CCN(c3ncccn3)CC2)cc1S(=O)(=O)N1CCCCC1,/,0.64,/,-1,0,/
CCC1(C)NC(=O)N(CC(=O)Nc2sc3c(c2C(=O)OC)CCCCC3)C1=O (stereo not given),/,0.3,/,0,-5,/
COc1ccc(C2CC(c3c(O)cc(C)oc3=O)=NCCS2)c(OC)c1 (stereo not given),/,-0.97,/,0,28*,/
COc1ccc(NC(=O)Cn2nnc(C(=O)NCc3ccccc3OC)c2N)cc1Cl,0,-0.56,47*,1,7,-7
COCCn1c(SCC(=O)NCc2ccccc2)nnc1-c1ccco1,-1,0.69,9,-3,5,-6
COc1cc(OC)cc(OCC(O)Cn2ccnc2)c1 (stereo not given),/,1.4,/,-1,7,/
Cc1ccc(S(=O)(=O)Oc2ccc(C3C4=C(CCCC4=O)N(CCC(=O)O)C4=C3C(=O)CCC4)cc2Cl)cc1,/,1.7,/,6.6*,9,/
CCOC(=O)c1[nH]c2ccc(OCC)cc2c1CCCN1C(=O)c2ccccc2C1=O,/,0.5,/,0,-10,/
CCCCNC(=O)C1CCN(S(=O)(=O)N2CCCCCC2)CC1,/,1.4,/,-1,4,/
COc1ccc(-c2nnc3n2N=C(C)CS3)cc1OC,-3,0.39,6,-2,4,-7
CCOC(=O)c1cc2c(=O)n3ccccc3nc2n(Cc2ccco2)c1=NC(=O)c1cccnc1,-5,-0.48,7,-1,-6,2
N#Cc1ccc(NC(=O)COC(=O)CNC(=O)C2CCCCC2)cc1,1,0.26,-2,-3,-6,-2
O=C1CC(=O)N(CCc2ccccc2)C(=O)N1CCc1ccccc1,1,1.1,-1,-1,-8,-9
COC(=O)c1sc(N)c(C(=O)OC)c1CSc1nc2sc3c(c2c(=O)n1C)CCC3,1,-0.68,-29,-2,14,27*
C/C(=N/NC(=O)c1ccc2c(c1)OCO2)c1cccc(NC(=O)C(C)(C)C)c1,-1,0.93,-12,-1,20,41*
CCOC(=S)SCC(=O)Nc1nc(-c2ccccc2)cs1,/,-0.6,/,-1,3,/
